Measured values: PubChem BioAssay (NCI)
About 83,000 compounds went through this panel and 20% of them were active in at least one assay; those are over-represented in the sample as a whole.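 Single-concentration screen, 48 h exposure, 96-well plates. Endpoint: percent growth. Below 10 = active.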 Active and inactive are the calls of the source.

How the values were obtained:
Assay in all cases: NCI-60 one-dose screen, 48 h (100 = growth as untreated, 0 = no growth, -100 = all killed)
Details in all cases: 10 µM unless noted
SK-MEL-2 melanoma = test system: SK-MEL-2 melanoma
EKVX NSCLC = test system: EKVX NSCLC
SN12C renal = test system: SN12C renal
UO-31 renal = test system: UO-31 renal
TK-10 renal = test system: TK-10 renal
ACHN renal = test system: ACHN renal
CAKI-1 renal = test system: CAKI-1 renal
A498 renal = test system: A498 renal
CCRF-CEM leukemia = test system: CCRF-CEM leukemia
MOLT-4 leukemia = test system: MOLT-4 leukemia

Measured: growth

N#Cc1c(-c2ccc(Cl)cc2)nc(NN=Cc2cccc(O)c2)nc1N1CCOCC1
inactive: SK-MEL-2 melanoma 91.5% | EKVX NSCLC 66.6% | SN12C renal 78.3% | UO-31 renal 35.7% | TK-10 renal 79% | ACHN renal 60.9% | CAKI-1 renal 60.5% | A498 renal 75.1% | CCRF-CEM leukemia 36.2% | MOLT-4 leukemia 39.8%

C#CCn1cnc2c(Nc3cccc(NC(=O)C=C)c3)ncnc21
inactive: SK-MEL-2 melanoma 84.1% | EKVX NSCLC 84.8% | SN12C renal 83.4% | UO-31 renal 42.3% | TK-10 renal 93.3% | ACHN renal 69.1% | CAKI-1 renal 82.1% | A498 renal 80.5% | CCRF-CEM leukemia 81.6% | MOLT-4 leukemia 71.2%

CCOC(=O)c1cc(C(=O)c2cc(OC)c(OC)c(OC)c2)n2ccc(-c3ccncc3)cc12
inactive: SK-MEL-2 melanoma 86.5% | EKVX NSCLC 101% | SN12C renal 97.8% | UO-31 renal 70.3% | TK-10 renal 100% | ACHN renal 99.8% | CAKI-1 renal 84.5% | A498 renal 85.6% | CCRF-CEM leukemia 90% | MOLT-4 leukemia 115%

CCCCCOc1ccc(C(=O)/C(Br)=C/C(=O)O)cc1
inactive: SK-MEL-2 melanoma 95.2% | EKVX NSCLC 103% | SN12C renal 102% | UO-31 renal 98.6% | TK-10 renal 125% | ACHN renal 94.3% | CAKI-1 renal 81.1% | A498 renal 86.2% | CCRF-CEM leukemia 80.5% | MOLT-4 leukemia 65.4%

CCCCC(=O)Nc1ncc(Cc2ccc(Cl)cc2)s1
inactive: SK-MEL-2 melanoma 90.4% | EKVX NSCLC 72.2% | SN12C renal 74.6% | UO-31 renal 58.2% | TK-10 renal 84.8% | ACHN renal 81.8% | CAKI-1 renal 42.3% | A498 renal 70.6% | CCRF-CEM leukemia 76.4% | MOLT-4 leukemia 66.2%

CN1CCN(Cc2ccc3c(NNC(=O)c4ccccc4)nc4cc(F)ccc4n23)CC1
inactive: SK-MEL-2 melanoma 57.7% | EKVX NSCLC 21.5% | SN12C renal 17.2% | TK-10 renal 30% | ACHN renal 11.5% | CAKI-1 renal 11.8% | CCRF-CEM leukemia 12.2% | MOLT-4 leukemia 12%
active: UO-31 renal 7.31% | A498 renal -7.93%

Cc1ccc(/C=N/Nc2nc(Nc3ccccc3)nc(-n3nc(C)cc3C)n2)cc1
active: TK-10 renal 3.47% | CAKI-1 renal -21.1%
inactive: SK-MEL-2 melanoma 32.6% | EKVX NSCLC 27.3% | SN12C renal 48.9% | UO-31 renal 20.1% | ACHN renal 35.5% | A498 renal 58.5% | CCRF-CEM leukemia 41% | MOLT-4 leukemia 42.3%

C[C@]12C=CC(=O)C=C1CCC1C2[C@@H](O)C[C@@]2(C)C1CC[C@]2(O)C(=O)COC(=O)CCC(=O)O (stereo not given in full)
inactive: SK-MEL-2 melanoma 117% | EKVX NSCLC 74.2% | SN12C renal 74.2% | UO-31 renal 92.2% | TK-10 renal 116% | ACHN renal 102% | CAKI-1 renal 82.5% | A498 renal 89.2% | CCRF-CEM leukemia 60.9% | MOLT-4 leukemia 100%

CC(O)c1cnc(/C=C2\SC(=S)N(Cc3ccccc3)C2=O)s1 (stereo not given)
inactive: SK-MEL-2 melanoma 69.1% | EKVX NSCLC 98.1% | SN12C renal 95.5% | UO-31 renal 93.5% | ACHN renal 88.2% | CAKI-1 renal 87.8% | A498 renal 104% | CCRF-CEM leukemia 18.8% | MOLT-4 leukemia 58.1%
active: TK-10 renal -18.5%

CN(C)Cc1ccc(NC(=O)c2cncc(C#Cc3cnc(N)c4ncccc34)c2)cc1F
active: CCRF-CEM leukemia 4.73%
inactive: SK-MEL-2 melanoma 88.6% | EKVX NSCLC 93.4% | SN12C renal 86.4% | UO-31 renal 108% | TK-10 renal 141% | ACHN renal 61.1% | CAKI-1 renal 87.7% | A498 renal 73.9% | MOLT-4 leukemia 76.3%

Oc1c(Cl)cc(Cl)c2ccc(Cn3cc(-c4cc(F)cc(F)c4)nn3)nc12
inactive: SK-MEL-2 melanoma 96.3% | EKVX NSCLC 84.7% | SN12C renal 78.7% | UO-31 renal 68.3% | TK-10 renal 102% | ACHN renal 36.5% | CAKI-1 renal 18.1% | A498 renal 99.4% | MOLT-4 leukemia 17.4%
active: CCRF-CEM leukemia 4.58%

CCc1ccc(Oc2cn[nH]c2-c2ccc(OCCc3ccc(F)cc3)cc2O)cc1
inactive: SK-MEL-2 melanoma 90.1% | EKVX NSCLC 87.9% | SN12C renal 95.3% | UO-31 renal 81.7% | TK-10 renal 66.8% | ACHN renal 94% | CAKI-1 renal 100% | A498 renal 105% | CCRF-CEM leukemia 95.6% | MOLT-4 leukemia 84.4%

COc1ccc2c(O)c(/C=C3\N=Nc4ncccc43)oc2c1C[C@H]1CCNC[C@H]1F
inactive: TK-10 renal 19.8%
active: SK-MEL-2 melanoma -6.33% | EKVX NSCLC 5.31% | SN12C renal 7.25% | UO-31 renal 4.13% | ACHN renal 4.51% | CAKI-1 renal 6% | A498 renal -41.8% | CCRF-CEM leukemia -3.17% | MOLT-4 leukemia -34.3%

C#Cc1ccc(NC(=O)c2ccc(/C=C/C(=O)c3nccn3C)cc2)cc1
active: SK-MEL-2 melanoma -30.4% | EKVX NSCLC -75.4% | SN12C renal -37.5% | UO-31 renal -98.8% | TK-10 renal -2.59% | ACHN renal -72.1% | CAKI-1 renal -81.6% | A498 renal -70.3% | CCRF-CEM leukemia -9.16% | MOLT-4 leukemia -10%

COc1cccc(/C=C/C(=O)c2cc3c(N)c(C(=O)Nc4ccccc4)sc3nc2C)c1
active: SN12C renal 8.27% | CCRF-CEM leukemia 7.86%
inactive: SK-MEL-2 melanoma 25.6% | EKVX NSCLC 75.8% | UO-31 renal 11.8% | TK-10 renal 40.1% | ACHN renal 33.5% | CAKI-1 renal 15.4% | A498 renal 58.8% | MOLT-4 leukemia 20.8%

C=CCc1c2c(c(OC)c3ccoc13)C(=O)/C(=C/c1ccccc1OC)O2
inactive: SK-MEL-2 melanoma 58.4% | EKVX NSCLC 60.6% | SN12C renal 62.1% | UO-31 renal 65.7% | TK-10 renal 52.9% | ACHN renal 59.3% | CAKI-1 renal 38.4% | A498 renal 46.2% | CCRF-CEM leukemia 37.5% | MOLT-4 leukemia 45.8%

OCc1cccc(-c2ccc3ncc(-c4nc(NC5CC5)ncc4F)n3c2)c1
inactive: TK-10 renal 13.5%
active: SK-MEL-2 melanoma -55.4% | EKVX NSCLC 2.69% | SN12C renal -15.4% | UO-31 renal -14.1% | ACHN renal -13.2% | CAKI-1 renal 1.44% | A498 renal -47.8% | CCRF-CEM leukemia -2% | MOLT-4 leukemia -27.8%

Cc1ccc(-c2csc(NC(=O)CN3CCN(c4cc5c(cc4F)c(=O)c(C(=O)O)cn5C4CC4)CC3)n2)cc1
inactive: EKVX NSCLC 16.5% | SN12C renal 16.4% | UO-31 renal 12.1% | TK-10 renal 15.9% | CAKI-1 renal 20.8%
active: SK-MEL-2 melanoma -13.5% | ACHN renal 4.32% | A498 renal 7.69% | CCRF-CEM leukemia 8.52% | MOLT-4 leukemia 4.51%

COc1cc(CNC(=O)CCCC/C=C/C(C)C)ccc1OCc1nnc(Nc2ccc([N+](=O)[O-])cc2)o1
inactive: SK-MEL-2 melanoma 78.9% | EKVX NSCLC 74.7% | SN12C renal 49% | UO-31 renal 58.7% | TK-10 renal 84.1% | ACHN renal 41.2% | CAKI-1 renal 33.6% | A498 renal 56.8% | CCRF-CEM leukemia 78.9% | MOLT-4 leukemia 84.2%

COC(=O)c1c2c(c(C)[n+]([O-])c1C)C(=O)C(NCc1ccc(Cl)cc1)=CC2=O
inactive: SK-MEL-2 melanoma 83.4% | EKVX NSCLC 70.9% | SN12C renal 38% | UO-31 renal 79% | TK-10 renal 111% | ACHN renal 67.5% | CAKI-1 renal 76.3% | A498 renal 88.2% | CCRF-CEM leukemia 58% | MOLT-4 leukemia 72.8%

COc1ccc(-c2nc(SCC(C)C)nc(N/N=C\c3ccc(F)cc3)c2C#N)cc1
inactive: SK-MEL-2 melanoma 104% | EKVX NSCLC 93.9% | SN12C renal 78.6% | UO-31 renal 67.2% | TK-10 renal 81.5% | ACHN renal 30.3% | CAKI-1 renal 91.1% | A498 renal 74.4% | CCRF-CEM leukemia 82.3% | MOLT-4 leukemia 88.2%

CN(C)CCCC1(c2ccc(F)cc2)OCc2cc(-c3cccc4[nH]ccc34)ccc21 (stereo not given)
active: UO-31 renal -9.8% | ACHN renal 9.24% | CAKI-1 renal 6.71% | MOLT-4 leukemia -8.64%
inactive: SK-MEL-2 melanoma 74.5% | EKVX NSCLC 44.8% | SN12C renal 48.3% | TK-10 renal 58.5% | A498 renal 72% | CCRF-CEM leukemia 16%

CCN(CC)CCOc1ccc(C(=C(C)c2ccc(Cl)cc2)c2ccc(OCCN(CC)CC)cc2)cc1
active: SK-MEL-2 melanoma -60.2% | SN12C renal -83.7% | UO-31 renal -92.8% | TK-10 renal -87.2% | ACHN renal -88.3% | CAKI-1 renal -95.7% | A498 renal 7.66% | CCRF-CEM leukemia -62.8% | MOLT-4 leukemia -64.2%
inactive: EKVX NSCLC 26.1%

COc1cc(/C=C\c2cc(/C=C\c3ccc(O)c(OC)c3)n(C(=O)COc3ccc(Cl)cc3Cl)n2)ccc1O
inactive: EKVX NSCLC 38.4% | TK-10 renal 20.5% | ACHN renal 18.7% | CAKI-1 renal 14.8% | A498 renal 17.6%
active: SK-MEL-2 melanoma -4.36% | SN12C renal 8.09% | UO-31 renal 8.72% | CCRF-CEM leukemia 4.35% | MOLT-4 leukemia -0.332%

O=C(CSc1nc(-c2ccccc2)[nH]c1S(=O)(=O)c1ccccc1)NC1CC1
inactive: SK-MEL-2 melanoma 102% | EKVX NSCLC 65.1% | SN12C renal 96.5% | UO-31 renal 89.2% | TK-10 renal 87.2% | ACHN renal 104% | CAKI-1 renal 99.2% | A498 renal 72.9% | CCRF-CEM leukemia 93.4% | MOLT-4 leukemia 93.8%

CC(C)n1cnc2c(=S)nc[nH]c21
inactive: SK-MEL-2 melanoma 114% | EKVX NSCLC 98% | SN12C renal 108% | UO-31 renal 92% | TK-10 renal 109% | ACHN renal 93.7% | CAKI-1 renal 73.1% | A498 renal 127% | CCRF-CEM leukemia 90.9% | MOLT-4 leukemia 56.6%
